Screens from PubChem BioAssay.
BCR signal inh: inhibitors of chronic active B-cell receptor signaling; hit rate 0.05% among 340,000; Potency, µM (highest dose often 46.1 µM), inactives show at the highest dose activity change, negative = inhibition, hits mostly inhibitors; AID 493014; ABC-DLBCL IkBa-CBG/CBR reporter, luminescence ratio, 4 h; active = well fitted inhibition curve with a large enough effect in the signal ratio, with a control signal flat, not every such curve was filed as active; inconclusive = small, poorly fitted or top-dose-only effect, or effect the other way, or a change in a side signal; the % refers to the signal ratio;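 note: potency is the fitted concentration of half-maximal effect; plate controls were basal doxycycline-induced cells for no effect and cells given 10 µM MG132 for full effect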
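Cell line TMD8 (human ABC DLBCL), stably expressing tet-inducible CBG68-IkBa fusion and CBR; IMDM/0.5% FBS; cpd up to 46 uM; dox induction, 4 h, 37C/5% CO2; dual luminescence; green/red ratio; MG132 control.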
D1 agonist: human D1 receptor agonism; hit rate 1% among 360,000; HEK293 T-REx D1 cells, calcium flux, agonist mode; P21728; activation, % at 2 µM; in the data active = activation above about 30%; note: 0% is about no effect
Target sequence (P21728 whole entry, looked up): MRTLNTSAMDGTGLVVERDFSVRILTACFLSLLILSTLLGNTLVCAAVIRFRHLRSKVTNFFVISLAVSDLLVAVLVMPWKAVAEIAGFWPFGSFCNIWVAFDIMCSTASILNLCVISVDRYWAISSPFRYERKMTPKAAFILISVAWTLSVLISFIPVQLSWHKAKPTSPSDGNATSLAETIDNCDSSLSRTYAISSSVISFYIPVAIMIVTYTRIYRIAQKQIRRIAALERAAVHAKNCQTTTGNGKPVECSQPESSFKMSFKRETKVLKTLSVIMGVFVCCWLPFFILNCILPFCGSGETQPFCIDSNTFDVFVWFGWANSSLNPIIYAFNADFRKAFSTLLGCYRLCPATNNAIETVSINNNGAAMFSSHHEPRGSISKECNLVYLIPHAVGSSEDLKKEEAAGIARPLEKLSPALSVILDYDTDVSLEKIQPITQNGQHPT
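Agonism was scored from calcium flux recorded over 180 s (1 read/s) after pintool compound addition, following a 10-cycle baseline. Cells were inducible force-coupled HEK293 TREx D1, plated overnight at 30 C and loaded with no-wash calcium dye.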
D1 potentiator: human D1 dopamine receptor positive modulation. P21728. HEK293 TREx D1 cells, calcium flux, dopamine EC20 potentiation. potentiation, % at 10 µM. hit rate 0.036% among 360,000; in the data active = potentiation above about 30%; note: 0% is about no effect
DRD3 antagonist: blocks the human D3 dopamine receptor | P35462 | D3R cells, DiscoveRx beta-arrestin luminescence, antagonist mode; stronger effect = lower value | max response, negative = inhibition, % | hit rate 2.5% among 360,000 | AID 652054; in the data active = max response below about -50%; inconclusive = no clear call, values can overlap the other calls; note: % is set by controls: 0 for no effect and ±100 for the full control effect
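Cells expressing the human receptor were seeded at 1500 cells/well, incubated overnight at 37 degrees C in 5% CO2, then exposed to library compounds with dopamine controls for 90 minutes at 37 degrees C before luminescent detection.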
D3 ag: activates the human D3 dopamine receptor; D3R DiscoveRx beta-arrestin cells, luminescence, 90 min; max activation, %; hit rate 0.58% among 410,000; in the data active = max activation above about 30%; note: 0% is about no effect
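Agonist mode: compounds and dopamine controls were applied to plated cells for 90 min at 37 degrees C after an overnight attachment at 1500 cells/well. Luminescent read-out followed 30 - 60 minutes at room temperature with DiscoveRx detection reagent.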
D1 antagonist: human D1 dopamine receptor antagonism; P21728; HEK293 TREx D1 cells, calcium flux, dopamine EC80; stronger effect = lower value; activity change, negative = inhibition, % at 10 µM; hit rate 3.2% among 360,000; AID 504652; in the data active = activity change below about -30%; note: % is set by controls: 0 for no effect and ±100 for the full control effect
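Tetracycline-induced HEK293 T-REx cells with force-coupled D1 receptor were loaded with a no-wash calcium dye. Compound was added after a 10 s baseline and read kinetically for 180 s; EC80 dopamine was then added and calcium flux followed another 180 s.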
* = called active by the depositor; ? = inconclusive; nt = no result shown. Only some compounds are listed: those with a hit (about 6% of all), similar ones and a draw of the others.

SMILES	BCR signal inh	D1 agonist	D1 potentiator	DRD3 antagonist	D3 ag	D1 antagonist
Cc1ccc(OCC(=O)Nc2ccccc2C(=O)OCc2cc(=O)n3nc(C4CC4)sc3n2)cc1	nt	-1.0	-0.5	nt	37.1*	-3.4
COC(=O)c1ccc2nc(-c3ccc(OC)c(OC)c3)c(CC3CCCCC3)n2c1	nt	nt	nt	52.6	8.3	nt
O=C(N/N=C/c1cccc([N+](=O)[O-])c1O)c1cccs1	?	0.0	-4.0	-24.7	-21.3	5.1
CCOC(=O)C(C)On1c(-c2ccc(Cl)cc2)nc2ccc([N+](=O)[O-])cc21 (configuration not stated)	?	6.5	-9.7	38.5	4.9	-39.5*
CCCCCCCCCCOC(=O)Cn1c(COc2ccccc2)[n+](C)c2ccccc21	?	124.1*	-9.8	-17.5	-2.6	-41.8*
O=C1NC[C@H](CCCCN2C[C@H](Cc3ccccc3)N(Cc3ccccc3)C(=O)C2=O)N(CCC2CCCCC2)C1=O	nt	nt	nt	-19.0	-2.0	nt
COc1ccc(C(=O)CCN2CCCCCC2)cc1	?	2.6	-7.2	-53.9*	-56.9	-14.3
O=S(=O)(c1ccc2c(c1)OCCO2)N1CCN(S(=O)(=O)c2ccc(Cl)cc2F)CC1	nt	7.4	-5.2	nt	nt	2.0
CCn1c2cc(C)sc2c2cnn(Cc3ccccc3F)c(=O)c21	nt	7.5	-2.1	nt	nt	3.2
O=C(NCCN1CCC(n2c(=O)[nH]c3ccccc32)CC1)c1cccc(F)c1	nt	nt	nt	-104.7*	-19.2	nt
Fc1cccc(CSc2ncnc3c2oc2ccccc23)c1	2.0%	1.9	-5.2	-6.4	-8.8	-92.6*
CCn1cc(S(=O)(=O)c2ccc(Cl)cc2)c(=O)c2cc(F)c(N3CCOCC3)cc21	nt	-1.8	0.1	nt	-16.3	6.3
CS(=O)(=O)N(CC(=O)N1CCCCCC1)Cc1ccc(Cl)cc1	2.6%	5.2	-2.8	-78.4*	-2.6	-2.6
O=S(=O)(c1cccc2cccnc12)N1CCCCC1	-3.2%	1.2	4.8	6.2	0.8	-0.9
CCN(CC)S(=O)(=O)c1cccc(-c2nnc(SCCOc3ccccc3)o2)c1	-10.0%	16.6	-6.3	6.5	5.0	-18.5
CN(C)CCCN(C(=O)COc1ccccc1)c1nc2ccc(F)cc2s1	?	7.4	-3.2	-5.6	-9.9	2.6
Cc1ccc2c(c1)C(=O)CC1(CCCC1)O2	-2.6%	-0.7	4.5	15.8	13.0	-0.6
CCn1ncc(C2=NOC(C(=O)Nc3cccc(C(C)=O)c3)C2)c1C (configuration not stated)	-16.2%	12.1	-3.4	11.4	5.1	-31.7*
CN(C(=O)c1ccncc1)c1nnc(-c2cccnc2)s1	3.1%	2.2	1.6	10.7	2.7	-0.4
c1ccc(COc2ccc(OCCCCN3CCCCC3)cc2)cc1	2.6%	41.5*	-4.5	-72.0*	-17.4	-35.2*
Cc1c(NC(=O)CSc2nnc(-c3cccc(Cl)c3)o2)c(=O)n(-c2ccccc2)n1C	5.2%	2.5	-7.8	-71.6*	-5.8	20.3
COC(=O)c1nc2n(n1)C(c1cc(OC)ccc1OC)C(C(=O)Nc1ccc(C)cc1C)=C(C)N2 (configuration not stated)	nt	0.0	0.6	nt	9.1	10.0
Cc1ccc2c(CN3CCC(C)CC3)cc(=O)oc2c1	?	0.7	-5.0	-61.3*	-34.4	-13.6
C[C@H](CO)N1C[C@H](C)[C@@H](CN(C)S(=O)(=O)c2ccccc2)Oc2ccc(NC(=O)CCC(F)(F)F)cc2C1=O	?	nt	nt	4.2	34.8*	nt
CCCCNCCOCCOc1ccccc1-c1ccccc1	-0.4%	20.7	-5.2	-86.6*	-6.0	-26.5
SMILES	BCR signal inh	D1 agonist	D1 potentiator	DRD3 antagonist	D3 ag	D1 antagonist
CN(C)CCCCOc1ccccc1-c1ccccc1	-6.9%	6.0	-11.3	-76.8*	-53.2	-25.9
O=C(NCc1ccco1)c1ccc2c(c1)N(Cc1cccc(Cl)c1)C(=O)c1ccccc1S2=O (configuration not stated)	1.3%	3.1	-1.0	nt	59.2*	-6.5
CCc1ccccc1-n1c(SCC(=O)NC)nnc1-c1ccco1	2.0%	9.7	-1.1	8.1	0.1	-37.3*
Cc1cccc(NC(=O)N2CC(=O)Nc3sc4c(c3C2c2ccccc2)CCCC4)c1C (configuration not stated)	nt	-1.9	0.3	nt	-5.4	2.4
O=S(=O)(Nc1ccc2c(c1)OCO2)c1cccc(Br)c1	1.1%	-0.1	-1.2	9.8	-3.9	-34.1*
CCc1ccc(-n2nc(C)c3c(C)cc(=O)n(CC(=O)N(CC)Cc4ccccc4)c32)cc1	nt	4.4	-2.0	nt	-13.4	6.4
COc1ccccc1NC(=S)NNC(=O)c1ccncc1	?	0.7	-3.9	-27.7	1.5	6.7
COc1ccc(F)cc1-c1cc(NC=O)c2ncc(-c3cccc(C(=O)N(C)C)c3)n2c1	nt	nt	nt	?	52.1*	nt
O=C(Nc1cccc(OC(F)(F)F)c1)C1Cc2c(-c3ccc4c(c3)OCO4)ccnc2O1 (configuration not stated)	nt	nt	nt	-54.8*	-8.7	nt
O=C(Nc1nnc(-c2cccs2)o1)c1cccc(Oc2ccccc2)c1	?	85.0*	-6.0	-18.7	1.2	-16.3
COc1ccc(NC(=O)C(=O)NCC(c2cccnc2)N2CCc3ccccc3C2)cc1 (configuration not stated)	nt	29.7	-3.5	nt	0.0	-40.4*
O=C(CSc1nc2ccsc2c(=O)n1-c1ccc(Br)cc1)NCc1ccc(Cl)cc1	nt	11.2	-1.3	nt	-0.9	38.3
COC(=O)c1sc2cc([N+](=O)[O-])cc(SCC(C)C)c2c1N	5.1%	90.5*	8.7	-2.6	0.1	-4.0
O=S(=O)(c1cccc(F)c1)N1CCc2sccc2C1c1ccc(OC(F)(F)F)cc1 (configuration not stated)	?	26.7	-0.8	-23.1	-17.0	-40.8*
COc1ccccc1C(=O)Nc1ccc(S(=O)(=O)N2CCN(C)CC2)cc1	nt	nt	nt	-11.2	-5.5	nt
COc1cc(CN2CCC(C(=O)N3CCN(c4ccccc4F)CC3)CC2)cc(OC)c1O	-1.6%	-0.3	-0.3	-7.3	11.4	1.2
CC1CN(c2ccccc2)c2nc3c(c(=O)[nH]c(=O)n3C)n2C1 (configuration not stated)	?	2.6	-8.7	-15.3	-4.3	-8.3
O=c1c2c([N+](=O)[O-])cc([N+](=O)[O-])cc2sn1Cc1ccccc1	?	51.2*	-5.0	?	-4.5	-29.2
COc1ccc(N2Cc3cccc(C(=O)Nc4ccc(Cl)cc4)c3C2=O)cc1	nt	0.1	-2.9	nt	3.2	-0.6
